Experimental data taken from PubChem BioAssay (NCI).
About 79,000 compounds went through this panel and 15% of them were active in at least one assay; those are over-represented in the sample as a whole. The source made the active and inactive calls. Cut-off read from the data, not from the text of the source: active = growth inhibition above about 70%; inactive = the rest.

What was measured:
[1] = NCI Yeast Anticancer Drug Screen. Data for the rad50 strain (AID 155);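 note: 0% = growth of vehicle-only cultures of the same strain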; conditions: S. cerevisiae rad50 strain growth inhibition, hits give high values
Outline: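 A DNA repair-deficient yeast mutant serves as the test organism; compound-induced growth inhibition is calculated against vehicle-treated cells.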

[2] = NCI Yeast Anticancer Drug Screen. Data for the mec2-1 strain (AID 157); conditions: S. cerevisiae mec2-1 strain, hits give high values
Outline: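 Mutant yeast (mec2-1) grown with compound; growth inhibition relative to vehicle control reported.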

[3] = NCI Yeast Anticancer Drug Screen. Data for the sgs1 mgt1 strain (AID 161);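 note: 0% = growth of cultures given vehicle only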; conditions: S. cerevisiae sgs1 mgt1 strain, hits give high values
Outline: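 Growth of a repair-deficient yeast mutant was monitored after compound treatment and expressed as inhibition relative to vehicle-treated cultures.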

[4] = NCI Yeast Anticancer Drug Screen. Data for the cln2 rad14 strain (AID 165);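 note: 0% = growth equal to vehicle treated cultures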; conditions: S. cerevisiae cln2 rad14 strain, hits give high values
Outline: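 Readout is yeast growth inhibition versus vehicle-treated controls, using a strain with cln2 and rad14 alterations exposed to compound.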

[5] = NCI Yeast Anticancer Drug Screen. Data for the bub3 strain (AID 167); conditions: S. cerevisiae bub3 mutant strain, hits give high values
Outline: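 Inhibition values come from growth of compound-treated mutant yeast normalised to vehicle-treated controls.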

[6] = NCI Yeast Anticancer Drug Screen. Data for the mlh1 rad18 strain (AID 175); conditions: S. cerevisiae mlh1 rad18 strain growth inhibition, hits give high values
Outline: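 Genetically defined yeast (DNA repair-deficient) exposed to compounds; growth inhibition determined relative to vehicle.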

[7] = at 5.0 µM (retest, dose inferred, filed as 0.5)
[8] = at 50.0 µM (retest, dose inferred, filed as 5.0)

Measured: growth inhibition

O=C1CC(c2ccccc2)NN1 (stereo not given)
active: [1]; [8] 92% | [1]; at 50.0 µM 90.9% | [2]; [8] 94% | [2]; at 50.0 µM 90.5% | [3]; [8] 89% | [4]; [8] 93% | [4]; at 50.0 µM 87.8% | [5]; [8] 87% | [5]; at 50.0 µM 88.2% | [6]; [8] 93% | [6]; at 50.0 µM 86.5%
inactive: [1]; [7] -108% | [2]; [7] -42% | [3]; [7] -51% | [3]; at 50.0 µM 69.8% | [4]; [7] -62% | [5]; [7] -71% | [6]; [7] -114%

COc1ccc(/C(Cl)=C(\c2ccc(OCCN(C)C)cc2)c2ccc(OC(=O)C(C)(C)C)cc2)cc1
active: [1]; at 50.0 µM 91.8% | [2]; at 50.0 µM 92% | [3]; at 50.0 µM 92.3% | [5]; at 50.0 µM 89.4% | [6]; at 50.0 µM 90%
inactive: [1]; [7] 23% | [1]; [8] 23% | [2]; [7] 17% | [2]; [8] 17% | [3]; [7] 18% | [3]; [8] 18% | [4]; [7] 10% | [4]; [8] 10% | [4]; at 50.0 µM 60.4% | [5]; [7] 20% | [5]; [8] 20% | [6]; [7] 1% | [6]; [8] 1%

O=C(O)CCn1c2ccccc2c2ccccc21
inactive: [1]; [7] 6% | [1]; [8] 45% | [1]; at 50.0 µM 24.6% | [2]; [7] -13% | [2]; [8] 52% | [2]; at 50.0 µM 36.4% | [3]; [7] -1% | [3]; [8] 68% | [3]; at 50.0 µM 40.5% | [4]; [7] -10% | [4]; [8] 42% | [4]; at 50.0 µM 15.1% | [5]; [7] -6% | [5]; [8] 61% | [5]; at 50.0 µM 55.5% | [6]; [7] -4% | [6]; [8] 49% | [6]; at 50.0 µM 66%

CC(=O)OC[C@@]1(C)[C@@H]2CC[C@]3(C)[C@H](C(=O)C=C4[C@@H]5CC(C)(C)CC[C@]5(C(=O)O)CC[C@]43C)[C@@]2(C)CC[C@@H]1OC(C)=O
active: [1]; [8] 84% | [2]; [8] 88% | [2]; at 50.0 µM 94.2% | [3]; [8] 88% | [3]; at 50.0 µM 92.8% | [4]; [8] 93% | [4]; at 50.0 µM 95.7% | [5]; [8] 91% | [5]; at 50.0 µM 92.7% | [6]; [8] 88% | [6]; at 50.0 µM 95.6%
inactive: [1]; [7] 23% | [1]; at 50.0 µM 43.1% | [2]; [7] 23% | [3]; [7] 28% | [4]; [7] 39% | [5]; [7] 9% | [6]; [7] 29%

O=C(NCCCCCN1CCC2(CCCCC2)CC1)C(c1ccccc1)C1CCCCC1 (stereo not given)
inactive: [1]; [7] -1% | [2]; [7] -12% | [3]; [7] 0% | [4]; [7] 5% | [5]; [7] -15% | [6]; [7] 0%
active: [1]; [8] 99% | [1]; at 50.0 µM 99.6% | [2]; [8] 98% | [2]; at 50.0 µM 99.6% | [3]; [8] 97% | [3]; at 50.0 µM 99.7% | [4]; [8] 99% | [4]; at 50.0 µM 99.2% | [5]; [8] 100% | [5]; at 50.0 µM 99.6% | [6]; [8] 99% | [6]; at 50.0 µM 99.7%

O=C(/N=C1\N=Nc2nc(C(C(=O)c3cccs3)c3nc4n(c3O)/C(=N/C(=O)Nc3ccc(Cl)cc3)N=N4)c(O)n21)Nc1ccc(Cl)cc1 (stereo not given)
inactive: [1]; [7] -22% | [1]; [8] 5% | [1]; at 50.0 µM 38.7% | [2]; [7] -12% | [2]; [8] 23% | [2]; at 50.0 µM 63.4% | [3]; [7] -1% | [3]; [8] 7% | [3]; at 50.0 µM 66.2% | [4]; [7] -33% | [4]; [8] 7% | [4]; at 50.0 µM 63.6% | [5]; [7] -38% | [5]; [8] 27% | [5]; at 50.0 µM 66.8% | [6]; [7] -27% | [6]; [8] 43% | [6]; at 50.0 µM 49.3%

CCN(CC)COC(=S)S
active: [1]; [8] 99% | [1]; at 50.0 µM 97.7% | [2]; [8] 100% | [2]; at 50.0 µM 83.1% | [3]; [8] 99% | [3]; at 50.0 µM 99% | [4]; [8] 97% | [5]; [8] 99% | [5]; at 50.0 µM 97.3% | [6]; [8] 99% | [6]; at 50.0 µM 98.5%
inactive: [1]; [7] 8% | [2]; [7] -3% | [3]; [7] 11% | [4]; [7] 5% | [4]; at 50.0 µM 44% | [5]; [7] -11% | [6]; [7] 15%

Cn1c(=S)sc2nc3ccccc3n2c1=S
inactive: [1]; [7] 49% | [2]; [7] 12% | [3]; [7] 37% | [4]; [7] 18% | [5]; [7] 14% | [6]; [7] 54%
active: [1]; [8] 96% | [1]; at 50.0 µM 82.3% | [2]; [8] 97% | [2]; at 50.0 µM 97% | [3]; [8] 98% | [3]; at 50.0 µM 92.2% | [4]; [8] 98% | [4]; at 50.0 µM 90% | [5]; [8] 98% | [5]; at 50.0 µM 87.4% | [6]; [8] 97% | [6]; at 50.0 µM 97.9%

O=[N+]([O-])/C(Cl)=C(\Sc1ccccc1)C(Cl)=C(Cl)Cl
active: [1]; [7] 100% | [1]; [8] 99% | [1]; at 50.0 µM 89.8% | [2]; [7] 100% | [2]; [8] 100% | [2]; at 50.0 µM 93.4% | [3]; [7] 99% | [3]; [8] 99% | [3]; at 50.0 µM 90.6% | [4]; [7] 99% | [4]; [8] 99% | [4]; at 50.0 µM 91.9% | [5]; [7] 99% | [5]; [8] 99% | [5]; at 50.0 µM 91.8% | [6]; [7] 100% | [6]; [8] 99% | [6]; at 50.0 µM 86.8%

C/C(=N\NC(N)=S)c1ccc(C2CCCCC2)cc1
active: [1]; [7] 73% | [1]; [8] 97% | [1]; at 50.0 µM 97.2% | [2]; [8] 98% | [2]; at 50.0 µM 95.7% | [3]; [7] 88% | [3]; [8] 99% | [3]; at 50.0 µM 98.2% | [4]; [8] 97% | [4]; at 50.0 µM 97% | [5]; [8] 97% | [5]; at 50.0 µM 96.2% | [6]; [7] 83% | [6]; [8] 97% | [6]; at 50.0 µM 94.5%
inactive: [2]; [7] 68% | [4]; [7] 61% | [5]; [7] 60%
